Experiments:
Test in all cases: SPOT peptide array binding signal intensity (averaged, normalized) (arbitrary units (background-subtracted, floor 0; scale differs between SH3 domains)); higher = stronger binding of the SH3 domain to the peptide
[1] = biological target: AgAbp1
Experimental: (§1)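 GST-tagged SH3 domains from S. cerevisiae (Sc), A. gossypii (Ag), C. albicans (Ca) and S. pombe (Sp) were incubated at 10 ug/ml overnight at 4 C on cellulose SPOT membranes carrying 292 synthetic 15-mer peptides mined from the S. cerevisiae proteome (cysteines replaced by serines). Binding was detected with anti-GST antibody, HRP secondary and chemiluminescence, quantified with Genespotter, and reported as normalized spot intensities averaged over biological replicates.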

[2] = biological target: AgBbc1
Experimental: as §1

[3] = biological target: AgBem1-D1
Experimental: as §1

[4] = biological target: AgBzz1-D1
Experimental: as §1

[5] = biological target: AgBzz1-D2
Experimental: as §1

[6] = biological target: AgCyk3
Experimental: as §1

[7] = biological target: AgFus1
Experimental: as §1

[8] = biological target: AgHof1
Experimental: as §1

[9] = biological target: AgHse1
Experimental: as §1

[10] = biological target: AgLsb1
Experimental: as §1

[11] = biological target: AgLsb4
Experimental: as §1

[12] = biological target: AgMyo5
Experimental: as §1

[13] = biological target: AgNbp2
Experimental: as §1

[14] = biological target: AgRvs167
Experimental: as §1

[15] = biological target: AgSho1
Experimental: as §1

[16] = biological target: AgSla1-D1-D2
Experimental: as §1

[17] = biological target: AgSla1-D3
Experimental: as §1

[18] = biological target: CaAbp1-D1
Experimental: as §1

[19] = biological target: CaAbp1-D2
Experimental: as §1

[20] = biological target: CaBbc1
Experimental: as §1

[21] = biological target: CaBem1-D1
Experimental: as §1

[22] = biological target: CaBzz1-D1
Experimental: as §1

[23] = biological target: CaBzz1-D2
Experimental: as §1

[24] = biological target: CaCyk3
Experimental: as §1

[25] = biological target: CaFus1
Experimental: as §1

[26] = biological target: CaHof1
Experimental: as §1

[27] = biological target: CaHse1
Experimental: as §1

[28] = biological target: CaLsb1
Experimental: as §1

[29] = biological target: CaLsb4
Experimental: as §1

[30] = biological target: CaMyo5
Experimental: as §1

[31] = biological target: CaNbp2
Experimental: as §1

[32] = biological target: CaRvs167
Experimental: as §1

[33] = biological target: CaRvs167-3
Experimental: as §1

[34] = biological target: CaSho1
Experimental: as §1

[35] = biological target: CaSla1-D1-D2
Experimental: as §1

[36] = biological target: CaSla1-D3
Experimental: as §1

[37] = biological target: ScAbp1
Experimental: as §1

[38] = biological target: ScBbc1
Experimental: as §1

[39] = biological target: ScBem1-D1
Experimental: as §1

[40] = biological target: ScBzz1-D1
Experimental: as §1

[41] = biological target: ScBzz1-D2
Experimental: as §1

[42] = biological target: ScCyk3
Experimental: as §1

[43] = biological target: ScFus1
Experimental: as §1

[44] = biological target: ScHof1
Experimental: as §1

[45] = biological target: ScHse1
Experimental: as §1

[46] = biological target: ScLsb1
Experimental: as §1

[47] = biological target: ScLsb2
Experimental: as §1

[48] = biological target: ScLsb3
Experimental: as §1

[49] = biological target: ScLsb4
Experimental: as §1

[50] = biological target: ScMyo3
Experimental: as §1

[51] = biological target: ScMyo5
Experimental: as §1

[52] = biological target: ScNbp2
Experimental: as §1

[53] = biological target: ScPex13
Experimental: as §1

[54] = biological target: ScRvs167
Experimental: as §1

[55] = biological target: ScSho1
Experimental: as §1

[56] = biological target: ScSla1-D1-D2
Experimental: as §1

[57] = biological target: ScSla1-D3
Experimental: as §1

[58] = biological target: SpAbp1-D1
Experimental: as §1

[59] = biological target: SpBbc1
Experimental: as §1

[60] = biological target: SpBzz1-D1
Experimental: as §1

[61] = biological target: SpBzz1-D2
Experimental: as §1

[62] = biological target: SpCyk3
Experimental: as §1

[63] = biological target: SpHof1
Experimental: as §1

[64] = biological target: SpHof1-2
Experimental: as §1

[65] = biological target: SpHof1-3
Experimental: as §1

[66] = biological target: SpHse1
Experimental: as §1

[67] = biological target: SpLsb1
Experimental: as §1

[68] = biological target: SpLsb4
Experimental: as §1

[69] = biological target: SpMyo1
Experimental: as §1

[70] = biological target: SpNbp2
Experimental: as §1

[71] = biological target: SpPex13
Experimental: as §1

[72] = biological target: SpRvs167
Experimental: as §1

[73] = biological target: SpSla1-D1-D2
Experimental: as §1

[74] = biological target: SpSla1-D3
Experimental: as §1

LLIRWLILMPLVGSR was tested, and the “SPOT peptide array binding signal intensity” value [1] was 19.5, the “SPOT peptide array binding signal intensity” value [2] was 29.5 and the “SPOT peptide array binding signal intensity” value [3] was 284. The “SPOT peptide array binding signal intensity” value [4] was 39, the “SPOT peptide array binding signal intensity” value [5] was 62 and the “SPOT peptide array binding signal intensity” value [6] was 24.5. The “SPOT peptide array binding signal intensity” value [7] was 3190, the “SPOT peptide array binding signal intensity” value [8] was 53 and the “SPOT peptide array binding signal intensity” value [9] was 2550. The “SPOT peptide array binding signal intensity” value [10] was 2.5, the “SPOT peptide array binding signal intensity” value [11] was 1800 and the “SPOT peptide array binding signal intensity” value [12] was 4.5. The “SPOT peptide array binding signal intensity” value [13] was 722, the “SPOT peptide array binding signal intensity” value [14] was 26.5 and the “SPOT peptide array binding signal intensity” value [15] was 1270. The “SPOT peptide array binding signal intensity” value [16] was 41, the “SPOT peptide array binding signal intensity” value [17] was 5 and the “SPOT peptide array binding signal intensity” value [18] was 334. The “SPOT peptide array binding signal intensity” value [19] was 321, the “SPOT peptide array binding signal intensity” value [20] was 68 and the “SPOT peptide array binding signal intensity” value [21] was 125. For the same binder, the “SPOT peptide array binding signal intensity” value [22] was 222, the “SPOT peptide array binding signal intensity” value [23] was 109 and the “SPOT peptide array binding signal intensity” value [24] was 48. For the same binder, the “SPOT peptide array binding signal intensity” value [25] was 5090, the “SPOT peptide array binding signal intensity” value [26] was 1.25 and the “SPOT peptide array binding signal intensity” value [27] was 875. For the same binder, the “SPOT peptide array binding signal intensity” value [28] was 26.5, the “SPOT peptide array binding signal intensity” value [29] was 191 and the “SPOT peptide array binding signal intensity” value [30] was 40. For the same binder, the “SPOT peptide array binding signal intensity” value [31] was 1390, the “SPOT peptide array binding signal intensity” value [32] was 524 and the “SPOT peptide array binding signal intensity” value [33] was 780. The “SPOT peptide array binding signal intensity” value [34] was 3580, the “SPOT peptide array binding signal intensity” value [35] was 30 and the “SPOT peptide array binding signal intensity” value [36] was 397. For the same binder, the “SPOT peptide array binding signal intensity” value [37] was 35, the “SPOT peptide array binding signal intensity” value [38] was 1.5 and the “SPOT peptide array binding signal intensity” value [39] was 60. The “SPOT peptide array binding signal intensity” value [40] was 37, the “SPOT peptide array binding signal intensity” value [41] was 240 and the “SPOT peptide array binding signal intensity” value [42] was 122. The “SPOT peptide array binding signal intensity” value [43] was 3690, the “SPOT peptide array binding signal intensity” value [44] was 0.25 and the “SPOT peptide array binding signal intensity” value [45] was 2940. The “SPOT peptide array binding signal intensity” value [46] was 11, the “SPOT peptide array binding signal intensity” value [47] was 33 and the “SPOT peptide array binding signal intensity” value [48] was 850. The “SPOT peptide array binding signal intensity” value [49] was 150, the “SPOT peptide array binding signal intensity” value [50] was 5 and the “SPOT peptide array binding signal intensity” value [51] was 7. For the same binder, the “SPOT peptide array binding signal intensity” value [52] was 566, the “SPOT peptide array binding signal intensity” value [53] was 65.2 and the “SPOT peptide array binding signal intensity” value [54] was 19.3. For the same binder, the “SPOT peptide array binding signal intensity” value [55] was 2890, the “SPOT peptide array binding signal intensity” value [56] was 23 and the “SPOT peptide array binding signal intensity” value [57] was 132. For the same binder, the “SPOT peptide array binding signal intensity” value [58] was 248, the “SPOT peptide array binding signal intensity” value [59] was 22.8 and the “SPOT peptide array binding signal intensity” value [60] was 300. For the same binder, the “SPOT peptide array binding signal intensity” value [61] was 13.5, the “SPOT peptide array binding signal intensity” value [62] was 25 and the “SPOT peptide array binding signal intensity” value [63] was 306. For the same binder, the “SPOT peptide array binding signal intensity” value [64] was 75.2, the “SPOT peptide array binding signal intensity” value [65] was 2420 and the “SPOT peptide array binding signal intensity” value [66] was 2700. For the same binder, the “SPOT peptide array binding signal intensity” value [67] was 2, the “SPOT peptide array binding signal intensity” value [68] was 341 and the “SPOT peptide array binding signal intensity” value [69] was 18. The “SPOT peptide array binding signal intensity” value [70] was 1450, the “SPOT peptide array binding signal intensity” value [71] was 232 and the “SPOT peptide array binding signal intensity” value [72] was 37.7. The “SPOT peptide array binding signal intensity” value [73] was ≤ 0 and the “SPOT peptide array binding signal intensity” value [74] was 120.

For HGKRRAPLLLAKLDV, the “SPOT peptide array binding signal intensity” value [1] was 19, the “SPOT peptide array binding signal intensity” value [2] was 2 and the “SPOT peptide array binding signal intensity” value [3] was 26. The “SPOT peptide array binding signal intensity” value [4] was 82, the “SPOT peptide array binding signal intensity” value [5] was 34.5 and the “SPOT peptide array binding signal intensity” value [6] was 7. The “SPOT peptide array binding signal intensity” value [7] was 93, the “SPOT peptide array binding signal intensity” value [8] was 13.5 and the “SPOT peptide array binding signal intensity” value [9] was 145. For the same binder, the “SPOT peptide array binding signal intensity” value [10] was ≤ 0, the “SPOT peptide array binding signal intensity” value [11] was 29.5 and the “SPOT peptide array binding signal intensity” value [12] was 3. The “SPOT peptide array binding signal intensity” value [13] was 58, the “SPOT peptide array binding signal intensity” value [14] was 6.67 and the “SPOT peptide array binding signal intensity” value [15] was 6. For the same binder, the “SPOT peptide array binding signal intensity” value [16] was 94.5, the “SPOT peptide array binding signal intensity” value [17] was 20 and the “SPOT peptide array binding signal intensity” value [18] was 499. For the same binder, the “SPOT peptide array binding signal intensity” value [19] was 238, the “SPOT peptide array binding signal intensity” value [20] was 57.8 and the “SPOT peptide array binding signal intensity” value [21] was 44. The “SPOT peptide array binding signal intensity” value [22] was 94, the “SPOT peptide array binding signal intensity” value [23] was 51.8 and the “SPOT peptide array binding signal intensity” value [24] was 37. The “SPOT peptide array binding signal intensity” value [25] was 312, the “SPOT peptide array binding signal intensity” value [26] was ≤ 0 and the “SPOT peptide array binding signal intensity” value [27] was 7.75. For the same binder, the “SPOT peptide array binding signal intensity” value [28] was 0.25, the “SPOT peptide array binding signal intensity” value [29] was 26 and the “SPOT peptide array binding signal intensity” value [30] was 4.

From the supplement of paper PMC4466140
